Screen size: about 390,000 compounds; about 55 (0.01%) were called active. Calls follow the shape of the dose curve; as a rule, active = well fitted inhibition curve with a large enough effect; inconclusive = small, poorly fitted or top-dose-only effect; inactive = no such curve, though single readings can be large or run the other way. These entries were drawn from the full list.
Target: Thioredoxin reductase 1, cytoplasmic (Rattus norvegicus) (UniProt O89049)
Assay: qHTS Assay for Substrates of Mammalian Selenoprotein Thioredoxin Reductase 1 (TrxR1): qHTS; also: nearly all actives have a fitted effect of over 50% in size
Details: purified TrxR1 substrate turnover, NADPH consumption readout; series mostly up to 114 µM; activity change, negative = substrate turnover: at the top concentration
Source text: The selenoprotein thioredoxin reductase (TrxR; EC 1.8.1.9) is a FAD containing homodimeric pyridine nucleotide-disulfide oxidoreductase with many cellular roles. Together with NADPH and its prime substrate thioredoxin (Trx), the enzyme forms the core of the Trx system. The mammalian Trx system exerts a wide spectrum of functions including redox regulation, antioxidant defense, regulation of transcription factors as well as support of cell growth and replication. Many of these functions involve the reduction of Trx, which may subsequently reduce a number of different substrates including ribonucleotide reductase, peroxiredoxins or NFkB. Mammalian TrxR itself also has a broad substrate specificity, reducing both protein and non-protein substrates, including low molecular weight compounds such as dehydroascorbate, lipoic acid, ubiquinone, and juglone. In addition, several drugs in clinical use for anticancer treatment are indeed known to target TrxR1.
This BioAssay is a validation of an NADPH fluorescence-based, dual-purpose qHTS rTrxR1 assay designed to find potential inhibitors and substrates of rTrxR1. For this particular BioAssay, actives are potential substrate. See related BioAssay for inhibition data deposition.
NIH Molecular Libraries Probe Production Network [MLPCN]
NIH Chemical Genomics Center [NCGC]
Assay Provider: Elias Arner, Karolinska Institute
Assay protocol: 2 uL of reagents (buffer in column 4 as negative control and 90 nM rTrxR1 in columns 1-3 and 5-48) were dispensed into Greiner black solid-bottom 1,536-well assay plates, followed by 1 uL of NADPH (400 uM final concentration) to each well. The plates were centrifuged at 1000 rpm for 15 seconds and subsequently incubated for 5 min at room temperature (~22 deg C) to allow for rTrxR1 reduction. Compounds (23 nL) were then transferred via Kalypsys pin tool equipped with 1536-pin array (10 nL slotted pins, V&P Scientific, San Diego, CA). In addition, a duplicate 2-fold serial dilution of the control compounds auranofin, a known gold-based TrxR1 inhibitor, and juglone (5-hydroxy-1,4-naphthoquinone), a natural TrxR1 substrate, were pin-transferred to columns 2 and 3, respectively. After incubation for 15 min at room temperature (~22 deg C), 1 uL of selenite (400 uM final concentration) were dispensed to each well. The plate was immediately transferred to a ViewLux high-throughput CCD imager (PerkinElmer), wherein kinetic measurements of NADPH fluorescence (Ex 340 nm, Em 450 nm) were acquired (8 minute kinetic read, see Table 1). Read 1 was utilized to assess the capacity of a compound to serve as an rTrxR1 substrate, i.e. a decrease in NADPH fluorescence compared to the no-compound background is an indication of a substrate behavior for that particular compound. For inhibitory activity of a compound, delta values, computed as the difference in fluorescence intensity between the first and last reads of an 8-minute time kinetic window, were used. All reagents were diluted in an assay buffer consisting of 50 mM Tris-HCl, pH 7.5, 2 mM EDTA, and 0.01% Tween-20.
Throughout the screen, reagent bottle and all liquid lines were made light-tight to minimize reagent degradation. All screening operations were performed on a fully integrated robotic system (Kalypsys, San Diego, CA) containing one RX-130 and two RX-90 anthropomorphic robotic arms (Staubli, Duncan, SC). Library plates were screened starting from the lowest and proceeding to the highest concentration, and a 'double-pinning' step of the highest concentration was required to access higher concentrations of compounds. Vehicle-only plates, with DMSO being pin-transferred to the columns 5-48, were inserted uniformly at the beginning and the end of each library in order to monitor and record any shifts in the background, which can be affected by reagent dispensers or loss in enzyme activity over time. […]
% is scaled to controls: 0 for no effect and ±100 for the full control effect.

Sequence of Thioredoxin reductase 1, cytoplasmic (Rattus norvegicus) (O89049 whole entry, looked up): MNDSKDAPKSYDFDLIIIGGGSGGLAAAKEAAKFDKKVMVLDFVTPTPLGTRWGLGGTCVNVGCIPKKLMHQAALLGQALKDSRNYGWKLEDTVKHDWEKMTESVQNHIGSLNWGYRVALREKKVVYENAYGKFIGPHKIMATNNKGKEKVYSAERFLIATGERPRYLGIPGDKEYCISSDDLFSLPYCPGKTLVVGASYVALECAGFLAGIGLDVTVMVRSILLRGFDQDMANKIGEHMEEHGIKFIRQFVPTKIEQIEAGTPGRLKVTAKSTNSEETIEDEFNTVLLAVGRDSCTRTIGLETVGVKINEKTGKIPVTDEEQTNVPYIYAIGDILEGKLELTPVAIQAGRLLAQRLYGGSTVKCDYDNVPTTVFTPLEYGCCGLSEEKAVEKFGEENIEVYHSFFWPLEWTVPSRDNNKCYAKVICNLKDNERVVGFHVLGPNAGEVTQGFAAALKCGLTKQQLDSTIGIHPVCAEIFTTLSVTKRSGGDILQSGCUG

Activity change, negative = substrate turnover, inactive:
Nc1ccc(/C=C/c2ccnc3ccccc23)c([N+](=O)[O-])c1 7.22% [at 0.0914 µM]
O=C(CCCn1c(=O)c2cccn2c2cccnc21)NCc1ccc(F)cc1 11.5%
Cc1ccc(S(=O)(=O)N2CCN(c3nc(-n4cnc5ccccc54)nc4ccccc34)CC2)cc1 21.2%
CSc1n[nH]c(-c2ccco2)n1 -1.88%
CN(C)c1ccc(/C=C2\C=Cc3ccccc32)cc1Br -5.98%
O=C(Nc1ccc2nc(SCCOc3ccccc3)sc2c1)c1ccco1 1.62%
Cn1nnnc1SCCCNCc1cccc(OCc2ccc(Cl)cc2)c1 1.64%
COc1ccc(/C=C/c2ccccn2)cc1OC 10.2%
Cc1csc(NCC(=O)c2c[nH]c3ccccc23)n1 2.82%
Nc1nc(N)c(N=O)c(N)n1 -7.44%
OC(CBr)C[n+]1cccc2cc(Br)ccc21 (stereo not drawn) -10.1%
O=C(c1cnn2c1NC(=C1CC1)C=C2C(F)F)N1CCc2ccccc2C1 -0.0564%
Cc1cccc(CN2Cc3cccc4c3[C@H](C=CC4)CC2=S)c1 0.496%
Cc1cc[n+](C2CCCCC2)cc1 7.57%
COc1cccc(Nc2nc3ccccc3c3nncn23)c1 4.82%
CC(NC(=O)c1cc(Sc2ccc(F)cc2F)nc2ccccc12)c1ccccc1 (stereo not drawn) -8.64% [at 57.1 µM]
Cc1ccc2cccc(NC(=O)c3ccc(OC(C)C)cc3)c2n1 -3.98%
CCc1ccc(Sc2cc(C(=O)NCCCOC(C)C)c3ccccc3n2)cc1 -2.53% [at 57.1 µM]
Nc1ncnc2c1c(I)cn2[C@@H]1C[C@H](N)[C@@H](O)[C@H]1O 9.12% [at 57.1 µM]
Cc1ccc(NC(=O)c2cc3cc(C)ccc3n2C)cc1 39.4%
O=C1COc2ccc(-c3csc(-c4ccc(Cl)cc4)n3)cc2N1 2.22%
CC(C)(C)c1ccc(C(=O)C[n+]2cccc3cc(Cl)ccc32)cc1 -5.71%
OC(Cc1ccc2ccccc2n1)c1ccc(Cl)c(Cl)c1 (stereo not drawn) 8.06%
CO[C@H]1O[C@@H]2O[C@@]3(C)CC[C@@H]4[C@@H](C)CC[C@@H]([C@H]1C)[C@@]24OO3 0.883%
CCOC(=O)c1cc(-c2ccccc2)n(-c2cccc(C(=O)Nc3cc(OC)cc(OC)c3)c2)c1C 3.42% [at 57.1 µM]
CCOC(=O)c1c(C)[nH]c(CCC(=O)Nc2ccc(OC)c(OC)c2)c1C -1.04% [at 57.1 µM]
CCc1ccccc1NC(=O)Cn1c(=O)n(-c2cccc(C)c2)c(=O)c2c1c1cc(OC)ccc1n2C 9.12%
CN(CCC#N)c1ccc(C=O)cc1 -11.2%
COc1ccccc1N1CCN(C2C(=O)c3ccccc3N2C(C)=O)CC1 (stereo not drawn) 1.92% [at 57.1 µM]
CCOc1ccc(NC(=O)C(CC(C)C)N2Cc3ccccc3C2=O)cc1 (stereo not drawn) -4.22%
CN(C)CCCn1c(-c2ccc(Cl)cc2)csc1=Nc1ccccc1 -1.54% [at 57.1 µM]
CC1(C)CCc2cc(S(=O)(=O)N3CCN(c4nc(-c5cccs5)nc5ccccc45)CC3)ccc2O1 2.89%
C=C1C=C(C)n2ncc(C(=O)Nc3ccccc3O)c2N1 1.54%
COC(=O)C1=C(C(=O)OC)[C@@H]2N(Cc3ccccc3)c3ccccc3[C@@]23C[C@@H](C(=O)OC)N(S(=O)(=O)c2ccc(C(F)(F)F)cc2)C3=N1 -10.9%
CCOc1ccc(N2CC(C)Cn3c2nc2c3c(=O)n(Cc3c(F)cccc3Cl)c(=O)n2C)cc1 (stereo not drawn) -1.89%
C=C1C=C(C(F)F)n2ncc(C(=O)NCCc3ccccc3OC)c2N1 -2.11%
Cc1ccc(NC(=O)C(Cc2ccccc2)NS(=O)(=O)c2ccc3c(c2)oc(=O)n3C)cc1C (stereo not drawn) -0.578%
CCOc1ccc(Nc2ncnc3scc(-c4ccc(OC)cc4)c23)cc1 3.1% [at 57.1 µM]
COc1cccc(CNCCSc2nnnn2C)c1OCc1ccccc1Cl 8.42% [at 11.4 µM]
Cc1ccc(Cn2cnc3c(cnn3C(C)(C)C)c2=O)c(F)c1 1.87%
COc1cc(C(=O)Nc2ccc(OCc3cc(=O)n4ccc(C)cc4n3)cc2)cc(OC)c1OC 8.56% [at 57.1 µM]
CC1CCCN(c2nc3c(S(=O)(=O)c4ccc(C(C)C)cc4)nnn3c3ccsc23)C1 (stereo not drawn) 29.8%
Cc1[nH]c2ccccc2c1C(=O)C(=O)N(C)c1ccccc1 1.64%
CN(CC(=O)Nc1ccccc1F)S(=O)(=O)c1ccc2c(c1)c(=O)n(C)c(=O)n2C 7.12%
COc1ccccc1CNC(=O)C(=O)NCC(c1ccco1)S(=O)(=O)c1ccc(F)cc1 (stereo not drawn) -4.27% [at 57.1 µM]
CCOc1ccccc1CNC(=O)C1CCCN(S(=O)(=O)c2ccc3c(ccn3C)c2)C1 (stereo not drawn) 6.22% [at 57.1 µM]
CN(Cc1ccccc1)c1ccc(/C=C/c2ccnc3ccccc23)cc1 -8.75%
Oc1ccccc1-c1nc(/C=C/c2ccc(F)cc2)no1 6.31%
CC(C)Cn1c(-c2ccc(S(=O)(=O)N3CCOCC3)cc2)csc1=Nc1cc(Cl)ccc1Cl 3.11%
COc1cc(OC)c(OC)cc1/C=C1\C=Cc2ccccc21 6.44% [at 0.0914 µM]
Cc1cccc(C(=O)N2CCc3cc(CNC(=O)Cc4ccc(F)cc4)ccc32)c1 -5.32% [at 57.1 µM]
Cc1nnc(SCC(=O)NCc2ccccc2Cl)c2nn(-c3ccccc3)c(C)c12 -2.94%
Brc1cccc[n+]1Cc1cccc(C[n+]2ccccc2Br)c1 -9.86%
COc1cc2[nH]c(=O)n(Cc3ccc(C(=O)NCc4ccc(C)cc4)cc3)c(=O)c2cc1OC 3.98% [at 2.29 µM]
CN(C)c1ccc(/C=N\Nc2ccc([N+](=O)[O-])cc2[N+](=O)[O-])cc1Cl -5.6%
COc1cc2nc(Cl)nc(NC3CC3)c2cc1OC -7.58%
Cc1nnc(C)n1-c1ccc(C(=O)Nc2cccc(Br)c2)cc1 0.591% [at 57.1 µM]
Cc1ccc(C=O)cc1Cl 7.59%
Cc1ccc(-c2nnc3ccc(SCC(N)=O)nn23)cc1 11.6%
CN(C)c1ccc(C=Nc2ccc(/C=C/c3ccnc4ccccc34)cc2)cc1 -26.7%
Cc1nnc(NCc2ccccc2)c2c1nnn2Cc1ccc(F)cc1 -11.2%
CN(C)c1ccc(/C=C/c2sc3ccccc3[n+]2CCCCBr)cc1 -1.1%
CC(C)(C(=O)NO)c1ccccc1 7.41%
O=C1O/C(=C\c2ccc(O)cc2)C(O)=C1c1ccc(O)cc1 -5.92%
NC1CCN(O)C1=O (stereo not drawn) 6.14% [at 57.1 µM]
C=COC(=O)N1CCN(/[N+]([O-])=N/Oc2ccc([N+](=O)[O-])cc2[N+](=O)[O-])CC1 10.5% [at 0.457 µM]
O=C(O)c1c(Br)c(Br)c(Br)c(Br)c1C1c2ccc(O)cc2Oc2cc(O)ccc21 -0.493%
O=C(NCCCO)C(=O)Nc1c2c(nn1-c1ccc(F)cc1)CSC2 -2.34% [at 57.1 µM]
C(=Nc1ccc(/C=C/c2ccnc3ccccc23)cc1)c1cc2c3c(c1)CCCN3CCC2 -2.53%
Cc1ccc2nc3c(cc(C(=O)NC4CCCCC4)c(=N)n3C(C)C)c(=O)n2c1 203%
Cc1ccc(CN(C(=O)COc2ccc(Cl)cc2C)C2CCS(=O)(=O)C2)o1 (stereo not drawn) -0.557%
CCOc1n[nH]c(-c2ccccc2)n1 -11%
COc1ccc(CCNC(=O)CCCCn2c(=O)c3ccccc3n(Cc3ccccc3C)c2=O)cc1OC -7.44%
CS(=O)c1ccc(/C=C2\C=Cc3ccccc32)cc1 (stereo not drawn) 1.35% [at 0.0914 µM]
COc1ccccc1NC(=O)C1=C(C)Nc2ncnn2C1c1sccc1C (stereo not drawn) 3.43% [at 57.1 µM]
Cc1ccc(C2C=C(c3ccc(Cl)cc3)Nc3nc(NC(=O)CCC(=O)O)nn32)cc1 (stereo not drawn) 19% [at 57.1 µM]
C/C=C/NNC(=O)Cc1ccc(OC)cc1 4.71%
CCOC(=O)c1ccc(NC(=O)CCS(=O)(=O)c2ccc3c(c2)oc(=O)n3C)cc1 2.83%
COCCCNC(=O)c1ccc(NC(=O)c2nsc3ccccc23)cc1 1.31% [at 57.1 µM]
CC1(C)C=Cc2c(ccc(C(=O)/C=C/c3ccccc3)c2O)O1 6.76%
CCN(CC)/[N+]([O-])=N/OCOC(=O)Cc1c(C)n(C(=O)c2ccc(Cl)cc2)c2ccc(OC)cc12 12.6% [at 0.457 µM]
CC(=O)/C(C)=N/O 3.07% [at 57.1 µM]
COc1ccc(CN(Cc2ccccc2)C(=O)c2ccc(O)cc2)cc1COc1ccc(NC(C)=O)cc1 -9.25%
O=C(CSc1nc2c(c(=O)[nH]1)CN(Cc1ccc(F)cc1)CC2)Nc1ccccc1Cl 17.6%
O=C(COc1ccccc1)OCc1cc(=O)n2nc(-c3cccs3)sc2n1 0.495% [at 57.1 µM]
Cc1cccc(NC(=O)COC(=O)c2ccccc2OCc2cccc(Br)c2)c1 -1.38%
CN(C)C1=C2C=CC=CC2/C(=C2/C=Cc3ccccc32)C=C1 (stereo not drawn) -4.06%
CSc1nc(-c2ccccc2Cl)nc2c1Cc1c(CO)cnc(C)c1O2 -7.75%
CN(C)c1ccc(/C=C/c2sc3ccccc3[n+]2C)cc1 -3.98%
Cc1cccc(NC(=O)c2ccc3nc(C(C)C)oc3c2)c1C 4.38% [at 57.1 µM]
O=C(Nc1ccccc1C(F)(F)F)c1nc(S(=O)(=O)Cc2ccccc2F)ncc1Cl -1.77%
CN(C)c1ccc(/C=C/C=C/c2ccnc3ccccc23)cc1 -10.2%
CCCCCCC1(C)NC(c2ccc3c(c2)OCO3)=CC(c2ccccc2O)N1 (stereo not drawn) -0.425%
SCc1nc2ccc(Cl)cc2[nH]1 6.82%
Cc1ccc2nc(COc3cccc(NC(=O)Nc4ccc(C)c(Cl)c4)c3)cc(=O)n2c1 4.87% [at 57.1 µM]
O=C1C[C@H]2C=CCc3cccc(c32)CN1Cc1ccccc1 1.88%
O=C1CCC[C@@H]2C[C@@]3(C[C@@H]4CCN1[C@H]24)Nc1ccccc1NC3=NCc1ccccc1 0.601%
CCCCOc1ccc(CN2C(=O)C(=O)c3cc(Br)cc(C)c32)cc1OC -13.6%
CCN(CC)c1ccc(/C=C/c2c(C)cnc3ccc(C)cc23)cc1 0.74%
CCOc1ccc(CCNC(=O)Cn2nc(CC)n3c(cc4sc(CC)cc43)c2=O)cc1OCC 5.63%
CCC(C)N(c1ccc(/C=C/c2ccnc3ccccc23)cc1)C(C)CC (stereo not drawn) -24.3%
O=C(COc1ccccc1C(=O)Nc1ccccc1)Nc1cccc(F)c1 -2.82%
CCCCOc1ccc(C(=O)NO)cc1 7.06%
